These results are taken from ChEMBL document CHEMBL5308504, “Tm Shift (DSF) assay results for EUbOPEN Chemogenomics Library” (2023).

Several values for one entry are separate records, joined by “and”; a condition that tells them apart may be missing. Equal values may be shown once.

Common to all, as to conditions: Compound concentration 20.0 uM, Protein concentration 2.0 uM, Result type QC Liability
The target of experiment [1] is Tyrosine-protein kinase ABL1 (Homo sapiens) (UniProt P00519).
The target of experiment [2] is Cyclin-dependent kinase 2 (Homo sapiens) (UniProt P24941).
The target of experiment [3] is Casein kinase I isoform delta (Homo sapiens) (UniProt P48730).
Casein kinase I isoform delta (Homo sapiens), sequence (P48730 whole entry, looked up, canonical isoform): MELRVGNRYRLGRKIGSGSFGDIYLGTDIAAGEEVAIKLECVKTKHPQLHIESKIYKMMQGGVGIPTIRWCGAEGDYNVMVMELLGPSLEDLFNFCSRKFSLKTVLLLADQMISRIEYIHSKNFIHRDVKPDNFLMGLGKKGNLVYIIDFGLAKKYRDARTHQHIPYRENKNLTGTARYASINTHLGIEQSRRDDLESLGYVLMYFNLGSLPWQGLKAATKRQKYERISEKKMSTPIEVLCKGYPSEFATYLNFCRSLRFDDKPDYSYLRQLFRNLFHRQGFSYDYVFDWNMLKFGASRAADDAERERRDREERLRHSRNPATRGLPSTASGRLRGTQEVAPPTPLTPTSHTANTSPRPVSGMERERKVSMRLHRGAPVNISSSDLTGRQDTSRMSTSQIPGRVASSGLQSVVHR
Experiment [4] addresses Glycogen synthase kinase-3 beta (Homo sapiens) (UniProt P49841).
For experiment [5], the target named is Mitogen-activated protein kinase 1 (Homo sapiens) (UniProt P28482).
Mitogen-activated protein kinase 1 (Homo sapiens), sequence (P28482 whole entry): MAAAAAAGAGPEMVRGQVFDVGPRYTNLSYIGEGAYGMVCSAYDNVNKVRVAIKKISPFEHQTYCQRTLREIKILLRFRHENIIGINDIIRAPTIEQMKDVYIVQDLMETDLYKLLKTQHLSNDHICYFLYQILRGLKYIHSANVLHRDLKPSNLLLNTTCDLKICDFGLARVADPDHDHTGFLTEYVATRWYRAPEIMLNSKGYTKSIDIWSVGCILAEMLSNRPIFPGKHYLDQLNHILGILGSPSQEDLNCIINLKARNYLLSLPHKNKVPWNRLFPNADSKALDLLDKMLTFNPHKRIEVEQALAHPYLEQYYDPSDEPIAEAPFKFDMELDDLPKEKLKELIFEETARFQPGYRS
The target in experiment [6] is T1, Aurora kinase A (Homo sapiens) (UniProt O14965).
T1 sequence (whole entry): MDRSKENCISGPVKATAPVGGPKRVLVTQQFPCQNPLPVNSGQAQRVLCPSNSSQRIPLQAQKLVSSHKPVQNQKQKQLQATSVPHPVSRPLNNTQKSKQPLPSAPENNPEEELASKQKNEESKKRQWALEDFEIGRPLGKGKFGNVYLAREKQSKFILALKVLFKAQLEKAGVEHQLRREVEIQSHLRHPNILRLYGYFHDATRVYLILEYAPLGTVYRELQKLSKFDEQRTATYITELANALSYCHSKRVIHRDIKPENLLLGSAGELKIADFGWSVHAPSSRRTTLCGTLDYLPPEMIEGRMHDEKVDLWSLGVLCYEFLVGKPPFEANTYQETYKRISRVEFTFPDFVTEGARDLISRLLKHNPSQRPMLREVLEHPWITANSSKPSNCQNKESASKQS

Tyrosine-protein kinase ABL1 (Homo sapiens), sequence (P00519 whole entry): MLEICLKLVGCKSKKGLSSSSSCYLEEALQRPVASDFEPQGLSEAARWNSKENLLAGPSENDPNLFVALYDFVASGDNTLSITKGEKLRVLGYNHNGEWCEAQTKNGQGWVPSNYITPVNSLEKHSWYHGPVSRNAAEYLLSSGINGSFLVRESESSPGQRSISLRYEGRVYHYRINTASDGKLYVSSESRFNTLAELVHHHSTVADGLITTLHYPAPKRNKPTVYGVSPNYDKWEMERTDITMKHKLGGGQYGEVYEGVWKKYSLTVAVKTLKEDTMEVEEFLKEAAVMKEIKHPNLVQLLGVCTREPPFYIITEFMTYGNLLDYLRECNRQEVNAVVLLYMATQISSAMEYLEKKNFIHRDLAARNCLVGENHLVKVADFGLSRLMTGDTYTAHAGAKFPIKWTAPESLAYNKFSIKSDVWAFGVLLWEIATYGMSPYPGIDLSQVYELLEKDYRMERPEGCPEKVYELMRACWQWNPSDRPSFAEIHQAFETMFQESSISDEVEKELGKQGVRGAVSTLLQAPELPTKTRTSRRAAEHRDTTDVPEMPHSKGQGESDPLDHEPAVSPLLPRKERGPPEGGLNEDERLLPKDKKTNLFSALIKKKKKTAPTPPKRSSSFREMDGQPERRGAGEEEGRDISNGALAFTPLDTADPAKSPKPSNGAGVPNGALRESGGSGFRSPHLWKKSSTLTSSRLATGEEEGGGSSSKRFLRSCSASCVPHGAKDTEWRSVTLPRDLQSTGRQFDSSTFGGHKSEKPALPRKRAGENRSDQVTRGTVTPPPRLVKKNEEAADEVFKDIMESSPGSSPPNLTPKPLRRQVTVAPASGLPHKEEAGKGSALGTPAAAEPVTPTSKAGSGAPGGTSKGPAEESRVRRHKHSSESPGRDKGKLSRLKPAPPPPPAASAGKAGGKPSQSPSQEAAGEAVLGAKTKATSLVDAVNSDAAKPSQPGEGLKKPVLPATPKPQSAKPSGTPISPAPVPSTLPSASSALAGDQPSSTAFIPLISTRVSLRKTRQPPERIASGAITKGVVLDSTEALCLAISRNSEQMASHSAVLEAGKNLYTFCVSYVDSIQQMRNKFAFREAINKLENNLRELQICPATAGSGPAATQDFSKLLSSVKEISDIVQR
Glycogen synthase kinase-3 beta (Homo sapiens), sequence (P49841 whole entry, looked up): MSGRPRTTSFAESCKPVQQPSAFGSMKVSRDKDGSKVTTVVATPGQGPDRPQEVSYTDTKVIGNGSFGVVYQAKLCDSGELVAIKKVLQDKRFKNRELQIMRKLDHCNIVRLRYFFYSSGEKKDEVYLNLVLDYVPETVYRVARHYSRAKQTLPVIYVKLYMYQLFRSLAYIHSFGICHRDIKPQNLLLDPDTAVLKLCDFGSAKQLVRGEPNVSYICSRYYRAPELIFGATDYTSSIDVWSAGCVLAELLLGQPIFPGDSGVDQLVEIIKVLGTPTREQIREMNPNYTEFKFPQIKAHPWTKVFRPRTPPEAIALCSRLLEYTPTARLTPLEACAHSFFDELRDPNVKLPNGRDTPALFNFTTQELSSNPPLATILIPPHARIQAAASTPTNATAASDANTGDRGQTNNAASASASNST

`CNC(=O)c1nnc(NC(=O)C2CC2)cc1Nc1cccc(-c2ncn(C)n2)c1OC`: the ΔTm in experiment [1] was 3.38 °C; in experiment [2], 0.57 °C; in experiment [3] it was 0.11 °C; in experiment [4], 5.87 °C; in experiment [5], 0.36 °C; in experiment [6], 0.41 °C.
Regarding `Cc1cc(=O)oc2cc(NC(=O)[C@H](Cc3ccc(I)cc3)NC(=O)[C@H]3N[C@@H]4CC[C@H]3C4)ccc12`, the ΔTm is 0 °C in experiment [1]; -0.62 °C in experiment [2]; 0.37 °C in experiment [3]; -0.08 °C in experiment [4]; 0.09 °C in experiment [5]; -0.48 °C in experiment [6].
On to `CN(CCCCCCC1=C(c2cc(F)cc(F)c2)CCCc2cc(O)ccc21)CCCCS(=O)(=O)CCCC(F)(F)F`, for which the shift in melting temperature (ΔTm) is -0.9 °C in experiment [1]; -0.47 °C in experiment [2]; 0.28 °C in experiment [3]; 0 °C in experiment [4]; -9.1 °C in experiment [5]; 0.84 °C in experiment [6].
In the case of `CC[C@@H](CO)Nc1nc(Nc2cccc(NC(=O)C(C)(C)C)c2)ncc1F`, the shift in melting temperature (ΔTm) was 1.74 °C in experiment [1]; 1.9 °C in experiment [2]; 0.38 °C in experiment [3]; 3.34 °C in experiment [4]; 0.54 °C in experiment [5]; 9.07 °C in experiment [6].
Take `COC1(C#Cc2ccc(Cl)c(-c3ncc4c(n3)-c3sc(NC(C)=O)nc3CC4)c2)CCN(C)CC1`: the ΔTm was 0.87 °C in experiment [1]; -0.1 °C in experiment [2]; 1.14 °C in experiment [3]; -0.95 °C in experiment [4]; 0.03 °C in experiment [5]; 0 °C in experiment [6].
With `COc1ccc(-c2cc3c(C)nc(N)nc3n([C@H]3CC[C@H](OCCO)CC3)c2=O)cn1`, the ΔTm is 0.46 °C in experiment [1]; 0 °C in experiment [2]; -0.16 °C in experiment [3]; -0.85 °C in experiment [4]; 0.38 °C in experiment [5]; -0.59 °C in experiment [6].
Take `Cc1nc2ccccc2c(-c2ccc3c4c(ccnc24)CCO3)c1[C@H](OC(C)(C)C)C(=O)O`: the ΔTm is -0.44 °C in experiment [1]; 0.2 °C in experiment [2]; 0.28 °C in experiment [3]; -0.88 °C in experiment [4]; 0.3 °C in experiment [5]; -0.03 °C in experiment [6].
For the compound `C#Cc1cnc2[nH]cc(-c3cccc4c3CCN4C(=O)[C@@H]3CCCN3C#N)c2c1`, the ΔTm in experiment [1] amounted to 5.17 °C; in experiment [2] it was 1.31 °C; in experiment [3], 2.51 °C; in experiment [4], 2.99 °C; in experiment [5], 0.55 °C; in experiment [6], 4.94 °C.
With `N#Cc1cccc(-c2c[nH]c3ncnc(N4CCOCC4)c23)c1`, the thermal shift (ΔTm) in experiment [1] came out at 1.39 °C; in experiment [2], 1.88 °C; in experiment [3], 0.56 °C; in experiment [4], 4.32 °C; in experiment [5] it was 0.64 °C; in experiment [6], 4.35 °C.
In the case of `c1ccc(C2CCN(c3cnc4c(N5CCOCC5)nccn34)CC2)cc1`, the ΔTm in experiment [1] was 0.01 °C; in experiment [2], 0.19 °C; in experiment [3] it was 0.18 °C; in experiment [4], -0.6 °C; in experiment [5], 0.57 °C; in experiment [6] it was -0.14 °C.
For the compound `COCCOCn1c(S(C)(=O)=O)nc2c1c(=O)n(C)c(=O)n2C`, the thermal shift (ΔTm) in experiment [1] was 0.21 °C; in experiment [2], 0.39 °C; in experiment [3] it was -0.13 °C; in experiment [4], -0.24 °C; in experiment [5] it was -0.83 °C; in experiment [6], 0.11 °C.
As to `COc1cc2nc(C)nc(NC3(c4ccccc4)CC3)c2cc1OC`, the ΔTm in experiment [1] is 0.57 °C; in experiment [2], 0.41 °C; in experiment [3], 0.15 °C; in experiment [4], -0.3 °C; in experiment [5], 0.33 °C; in experiment [6], 0.65 °C.
Regarding `Cn1cc(Nc2nccc(N3CC4CCC(C3)N4C(=O)[C@@H]3CC3(F)F)n2)cn1`, the shift in melting temperature (ΔTm) in experiment [1] is 1.98 °C; in experiment [2], 2.84 °C; in experiment [3], 0.33 °C; in experiment [4], 0.6 °C; in experiment [5] it was 0.56 °C; in experiment [6], 8.08 °C.
`CC(=O)Nc1nc(C)c(S(=O)(=O)Nc2ccc(C(O)(C(F)(F)F)C(F)(F)F)cc2)s1`: the ΔTm in experiment [1] was 0.65 °C; in experiment [2], 0.74 °C; in experiment [3], 0.36 °C; in experiment [4], 0.5 °C; in experiment [5] it was 0.18 °C; in experiment [6], 1.27 °C.
On to `CNc1ncc2cc(-c3ccc(-c4ncccc4F)cc3Cl)c(=O)n(C[C@H]3OC[C@H](N)CO3)c2n1`, for which the ΔTm in experiment [1] was 4.27 °C; in experiment [2], 1.01 °C; in experiment [3], 0.79 °C; in experiment [4], -0.51 °C; in experiment [5] it was 3.43 °C; in experiment [6], 4.87 °C.
For the compound `CN(C)C(=O)Cn1cc(-c2ccc(-c3cncc4ccccc34)cc2)cn1`, the ΔTm in experiment [1] was 3.4 °C; in experiment [2] it was 0.46 °C; in experiment [3], 1.89 °C; in experiment [4] it was 0.72 °C; in experiment [5], -0.64 °C; in experiment [6] it was 2.96 °C.
Regarding `CNCc1ccc(-c2cc(-c3nc(-c4ccc(S(=O)(=O)C(C)C)cc4)cnc3N)on2)cc1`, the ΔTm in experiment [1] is 4.85 °C; in experiment [2] it was -0.24 °C; in experiment [3], -0.18 °C; in experiment [4], 9.94 °C; in experiment [5], -0.07 °C; in experiment [6], 2.41 °C.
For the compound `Nc1ncnc2c1c(I)cn2[C@@H]1O[C@H](CO)[C@@H](O)[C@H]1O`, the ΔTm in experiment [1] turned out to be 2.09 °C; in experiment [2], 6.73 °C; in experiment [3] it was 5.26 °C; in experiment [4], 2.65 °C; in experiment [5] it was 1.65 °C; in experiment [6] it was 2.13 °C.
Turning to `CNC(=O)c1cc(C(=O)N[C@H]2[C@@H]3COC[C@@H]32)cc2c1O[C@@H](CF)[C@@H]2c1ccccc1`, the ΔTm in experiment [1] is -0.03 °C; in experiment [2] it was 0.5 °C; in experiment [3], 0.22 °C; in experiment [4], -0.96 °C; in experiment [5], 0.58 °C; in experiment [6], -0.12 °C.
Turning to `Cc1ccc(C(=O)Nc2cc(N3CCN(C)CC3)cc(C(F)(F)F)c2)cc1-n1cc(-c2cnn(C)c2C)nn1`, the thermal shift (ΔTm) in experiment [1] was 12.9 °C; in experiment [2], 0.76 °C; in experiment [3] it was 1.19 °C; in experiment [4], -0.67 °C; in experiment [5], 0.45 °C; in experiment [6], 0.76 °C.
For the compound `N=C(N)NCCC[C@H](NC(=O)C(c1ccccc1)c1ccccc1)C(=O)NCc1ccc(CNC(N)=O)cc1`, the ΔTm is -0.28 °C in experiment [1]; 0.46 °C in experiment [2]; 0.29 °C in experiment [3]; -0.57 °C in experiment [4]; 0.19 °C in experiment [5]; 0.09 °C in experiment [6].
For the compound `CN(C)CCCN1c2ccccc2Sc2ccc(Cl)cc21`, the ΔTm was 0.03 °C in experiment [1]; 0.8 °C in experiment [2]; 0.05 °C in experiment [3]; -0.47 °C in experiment [4]; 0.34 °C in experiment [5]; -0.47 °C in experiment [6].
`COc1cc(C(=O)NC2CCN(C)CC2)ccc1Nc1ncc(C(F)(F)F)c(NCc2ccc(C)cc2N(C)S(C)(=O)=O)n1`: the shift in melting temperature (ΔTm) in experiment [1] was 0.73 °C; in experiment [2], 0.29 °C; in experiment [3], 1.1 °C; in experiment [4], -0.29 °C; in experiment [5] it was 3.52 °C; in experiment [6], 5.17 °C.
Turning to `CN(C)C(=O)c1sc2nc(N3CCC(S(C)(=O)=O)CC3)cc(C(F)(F)F)c2c1N`, the thermal shift (ΔTm) is -0.62 °C and 1 °C in experiment [1]; 0.58 °C and 0.19 °C in experiment [2]; 0.2 °C and 0.17 °C in experiment [3]; -0.24 °C and -0.54 °C in experiment [4]; -0.76 °C and 0.56 °C in experiment [5]; -0.67 °C and 0 °C in experiment [6].
In the case of `CCO[C@H](COc1ccc(C(F)(F)F)cc1)CSc1ccc(OCC(=O)O)c(C)c1`, the ΔTm in experiment [1] was 0.26 °C; in experiment [2], 0.43 °C; in experiment [3] it was 0.11 °C; in experiment [4] it was -0.41 °C; in experiment [5], 0.32 °C; in experiment [6] it was -1.04 °C.
